Laboratory results reported in article PMC7819943, “Rice protein-binding microarrays: a tool to detect cis-acting elements near promoter regions in rice”.
The full ranking holds about 35,000 sequences; the median of “fluorescence intensity (a.u.)” is about 10,000, and the highest 2% start at about 52,000. Shown is part of a subset that was picked to be rich in the highest values.

The sequences below were run against T1, OsWOX13 (Oryza sativa, UniProt Q5QMM3 1-267) (assay: protein-binding microarray (RPBM); PBS, 2% BSA, 51.3 ng/ul salmon testes DNA, 50 uM zinc acetate, 200 nM TF, 25 C, 1 h; high values mean tight binding). Settings: protein: recombinant; tags: N-terminal polyhistidine and DsRed monomer fusion (pET32a); label: CyDye5-dUTP incorporated in the synthesized complementary strand; 3' TTTTT single-stranded linker to array surface; dsDNA, one strand shown.
T1 sequence: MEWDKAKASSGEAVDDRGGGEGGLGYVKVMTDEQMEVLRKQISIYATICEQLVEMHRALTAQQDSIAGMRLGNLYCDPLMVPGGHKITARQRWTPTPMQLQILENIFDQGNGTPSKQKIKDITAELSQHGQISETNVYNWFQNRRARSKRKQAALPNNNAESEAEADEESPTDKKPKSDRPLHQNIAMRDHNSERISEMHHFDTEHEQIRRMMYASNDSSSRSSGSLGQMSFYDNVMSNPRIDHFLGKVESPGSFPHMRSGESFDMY
Procedure, shortened: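 The binding signal for each feature is its fluorescence intensity in arbitrary units. An Axon 4000B scanner was used to read a custom Agilent array that had been made double-stranded with Cy5-dUTP primer extension, blocked with 2% BSA, incubated at 25 °C for 1 h with 200 nM protein in PBS, 2% BSA, salmon testes DNA and 50 µM zinc acetate, and washed. The protein was an N-terminal polyhistidine–DsRed transcription factor fusion from E. coli BL21-CodonPlus, purified on Ni–NTA.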
In the case of “ACAATCAATCAATCTTGCTTTCCATTCAAAGTCTTCATTTCGGAGTCACCTAGTGCAG”, the binding signal is reported as 35000 fluorescence intensity (a.u.).
In the case of “AATTAATTAATTAGCAATGCAGCATCGTCGATCATTGACCCGGAGTCACCTAGTGCAG”, the binding signal is reported as 62500 fluorescence intensity (a.u.).
With “TATGATTGGCATGGCCTGAATGGATGGATGAATTTTGGATCGGAGTCACCTAGTGCAG” the binding signal was 58500 fluorescence intensity (a.u.).
For “TTTTAAATTTCATTATATAATGATTAATTTGGGAATGAGGCGGAGTCACCTAGTGCAG”, the binding signal was 30800 fluorescence intensity (a.u.).
“AGTGTGATTGATGCACAAACAAACAGCTCAAGTTGAGGCCCGGAGTCACCTAGTGCAG” was tested, and the binding signal was 55400 fluorescence intensity (a.u.).
For “GTAGGAACACTAATTAATCACTCATTGATATGTGTAATCCCGGAGTCACCTAGTGCAG”, the binding signal was 14700 fluorescence intensity (a.u.).
In the case of “GCATGACAAATGGCGTTAATTAGTCCACAAATAATATATACGGAGTCACCTAGTGCAG”, the binding signal is reported as 3210 fluorescence intensity (a.u.).
For “CATTCATATTGATGTTAATAAATTAATATAGATATATATGCGGAGTCACCTAGTGCAG”, the binding signal was 3590 fluorescence intensity (a.u.).
In the case of “TCATCAGTTAATTAATACATGCATATTATATTATATAGGGCGGAGTCACCTAGTGCAG”, the binding signal is reported as 20200 fluorescence intensity (a.u.).
“TCTAATTGGCTTACTTAATATGATTCGATCCTACAACCTCCGGAGTCACCTAGTGCAG” was tested, and the binding signal was 53700 fluorescence intensity (a.u.).
“GTTTGTTTAGATTGGTACCATTTAAAATCATATTATTTTGCGGAGTCACCTAGTGCAG” was tested, and the binding signal was 20600 fluorescence intensity (a.u.).
“ATAATAGATTTGGTCAAAATTTATCGAAAACCGATCGAAACGGAGTCACCTAGTGCAG” was tested, and the binding signal was 13200 fluorescence intensity (a.u.).
With “ATTATTGAACGAATGATTATCGTAGATTATACATCTAGCCCGGAGTCACCTAGTGCAG” the binding signal was 28400 fluorescence intensity (a.u.).
In the case of “ATGATTGAATGAATGAAACCCTAGTTTGTTTTGATTTGTACGGAGTCACCTAGTGCAG”, the binding signal is reported as 54400 fluorescence intensity (a.u.).
With “TTGCTAATGATGAATTAATTAGGCTTAATAAATTCGTCTCCGGAGTCACCTAGTGCAG” the binding signal was 28300 fluorescence intensity (a.u.).
In the case of “ATGTTCCTATCAGTTGCTAATTATTAGTGTGACATCAATCCGGAGTCACCTAGTGCAG”, the binding signal is reported as 16300 fluorescence intensity (a.u.).
“CAAGAACCAATAATTTGCAAACTGTAGGGCACAGTTCGATCGGAGTCACCTAGTGCAG” was tested, and the binding signal was 6920 fluorescence intensity (a.u.).
“CTCCGGTTTAATTTTAATTGATGTTTTGGACAATGGCACGCGGAGTCACCTAGTGCAG” was tested, and the binding signal was 44900 fluorescence intensity (a.u.).
In the case of “GCCTGATTATCCATTGTTCATCCTGCCATATTGATTTCAGCGGAGTCACCTAGTGCAG”, the binding signal is reported as 30300 fluorescence intensity (a.u.).
For “ATTAATTTGACCAACTTCATTCAACATGTAACATGGTCTCCGGAGTCACCTAGTGCAG”, the binding signal was 16600 fluorescence intensity (a.u.).
With “CCTGATTTCTAAAGAAAGCCGTCCGGTTTTAACTGAGTCTCGGAGTCACCTAGTGCAG” the binding signal was 10100 fluorescence intensity (a.u.).
“AAAGATTGAAACTCTGAACATTTAGGACAACGAACATCATCGGAGTCACCTAGTGCAG” was tested, and the binding signal was 14000 fluorescence intensity (a.u.).
“ACACTTGGAGATTGGTAATAGATTACAGAAAGTTGAATGCCGGAGTCACCTAGTGCAG” was tested, and the binding signal was 14300 fluorescence intensity (a.u.).
In the case of “ATGATCAATCAGTAGATTATGCCCTGGTTATTCTTTATAACGGAGTCACCTAGTGCAG”, the binding signal is reported as 25400 fluorescence intensity (a.u.).
“TTTGCCGCTGAGTAATTAAATTGTCTACTTACAAATCCTCCGGAGTCACCTAGTGCAG” was tested, and the binding signal was 3590 fluorescence intensity (a.u.).
In the case of “ACTGATAGAATTAGCTCTATGCATAATGCATGGCTGTCTCCGGAGTCACCTAGTGCAG”, the binding signal is reported as 34300 fluorescence intensity (a.u.).
With “TCCAGTGATTAATCTCTTCTCCATCTCTGCCCTGCACCCTCGGAGTCACCTAGTGCAG” the binding signal was 21400 fluorescence intensity (a.u.).
“AATGATTGACAATACTTAGATTTCTTCCCTTAATTACATCCGGAGTCACCTAGTGCAG” was tested, and the binding signal was 54400 fluorescence intensity (a.u.).
For “ATGGGCCACGGGCCCACGGACCATACGCATAGGATTCAACCGGAGTCACCTAGTGCAG”, the binding signal was 59500 fluorescence intensity (a.u.).
“AATTAATTATCATCATTACCGCAAATTCTCAAAAGTCAGGCGGAGTCACCTAGTGCAG” was tested, and the binding signal was 41200 fluorescence intensity (a.u.).
In the case of “TTAGATAAAATTAATTTGTCTTGCTTTTGTAGGCTGCAGACGGAGTCACCTAGTGCAG”, the binding signal is reported as 27700 fluorescence intensity (a.u.).
With “TAGCTGATTATTACAGATGTTGGAGGATGAATAATTGTGACGGAGTCACCTAGTGCAG” the binding signal was 13500 fluorescence intensity (a.u.).
For “TAAAATTATCAAAATATTATATTATACACATAAGATTGTACGGAGTCACCTAGTGCAG”, the binding signal was 5140 fluorescence intensity (a.u.).
With “GAAATTATTGCTGAAATTTTGTCCTTCATAGTGTGCTGTTCGGAGTCACCTAGTGCAG” the binding signal was 12200 fluorescence intensity (a.u.).
“ATTAACTATAAATGATTTGGAGTCAATAGTTGGCTATAATCGGAGTCACCTAGTGCAG” was tested, and the binding signal was 16100 fluorescence intensity (a.u.).
“TTGCTAATGACGGATTAATTATGCTTAATAAATTCATCTCCGGAGTCACCTAGTGCAG” was tested, and the binding signal was 20600 fluorescence intensity (a.u.).
For “TGATAATAATCTGTTCAATAATTTATCTTAAACAGGGCCTCGGAGTCACCTAGTGCAG”, the binding signal was 11200 fluorescence intensity (a.u.).
For “ATGTTGATTGGAGTCTGATAACTTGTCACTGGATGACATGCGGAGTCACCTAGTGCAG”, the binding signal was 61700 fluorescence intensity (a.u.).
“GATATATGATTGACTCAAGTCTTATTGATAAACTTGGTCCCGGAGTCACCTAGTGCAG” was tested, and the binding signal was 57500 fluorescence intensity (a.u.).
In the case of “ATTAAATTTGGGCTAACTGGCCTCCACACATCCCATATAACGGAGTCACCTAGTGCAG”, the binding signal is reported as 11000 fluorescence intensity (a.u.).
For “ATGTGTATGATGTGTTTGTTTATGTGTGGACTTTATAATACGGAGTCACCTAGTGCAG”, the binding signal was 3210 fluorescence intensity (a.u.).
In the case of “CCTGCATCATCAATCTGCCTACATATCGATCGATTGATCTCGGAGTCACCTAGTGCAG”, the binding signal is reported as 4630 fluorescence intensity (a.u.).
With “TGGATAATTAAGCTCATGAGACGACAACGAACAATGAATGCGGAGTCACCTAGTGCAG” the binding signal was 8610 fluorescence intensity (a.u.).
For “TGCCTTTGATTAATGTCATGATGTCACATGCTGAGATTCACGGAGTCACCTAGTGCAG”, the binding signal was 11900 fluorescence intensity (a.u.).
